From PubChem BioAssay AID1240 (Sanford-Burnham Center for Chemical Genomics, 2008)
In all, about 50,000 compounds went through this assay and about 800 (1.6%) showed an effect of 50% or more. The sample holds strong results, similar compounds and a random draw of the others, so the mix is not that of the screen.

Target: Bcl-2-like protein 10 (Homo sapiens) (UniProt Q9HD36)
Assay: TR3 peptide-Bcl-B binding displacers, biochemical primary FP assay, phenotype converters (AID 1240);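 note: 0% = Bcl-B with tracer peptide and DMSO and 100% = tracer peptide lacking Bcl-B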
Conditions: GST-Bcl-B / FITC-TR3 peptide fluorescence polarization; stronger effect = higher value; compound at 3.75 mg/L

Chain of Bcl-2-like protein 10 (Homo sapiens) (Q9HD36 whole entry, looked up): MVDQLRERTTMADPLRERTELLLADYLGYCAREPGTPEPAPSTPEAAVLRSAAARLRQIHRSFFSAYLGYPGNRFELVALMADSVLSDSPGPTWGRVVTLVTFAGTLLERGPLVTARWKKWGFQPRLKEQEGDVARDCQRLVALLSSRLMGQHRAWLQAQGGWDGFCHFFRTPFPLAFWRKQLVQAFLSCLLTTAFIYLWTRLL

Structure (SMILES)	displacement [%]
O=C(Nc1ccccc1C(=O)N=Nc1c(O)[nH]c2ccc([N+](=O)[O-])cc12)c1ccccc1	-1.3
CCOC(=O)C1=C(c2ccccc2)N=c2s/c(=C\c3cccnc3)c(=O)n2C1c1cccc(OC)c1OC (stereo unspecified)	5.1
O=C1/C(=C/c2ccc(-c3cccc([N+](=O)[O-])c3)o2)SC(=S)N1Cc1ccco1	9.9
CCOc1cc(/C=C2\SC(=S)N(CC(C)C)C2=O)ccc1O	15.9
Cc1ccsc1/C=C1\SC(N2CCN(C)CC2)=NC1=O	3
COc1ccccc1NC(=O)CSc1nc2ccc(N3C(=O)c4ccccc4C3=O)cc2s1	84.2
COc1ccc(Cl)cc1NC(=O)c1cccc(F)c1	-13.8
CCOC(=O)C1=C(C)N=c2s/c(=C\c3ccc(NC(C)=O)cc3)c(=O)n2C1c1ccc(OC)c(OC)c1 (stereo unspecified)	88.9
COc1cc(C=O)ccc1OC(C)c1ccccc1 (stereo unspecified)	1.1
COc1ccc(-c2ccc(/C=C/C(=O)c3ccc(Cl)cc3)o2)cc1	-16.7
CCOc1cc(C(=S)N2CCOCC2)cc(Br)c1OC(=O)c1ccc(Cl)cc1Cl	14.1
Cc1ccc(S(=O)(=O)Nc2ccccc2C(O)C[N+](=O)[O-])cc1 (stereo unspecified)	-4.2
CCOc1ccc(/C=C2/SC(NC(C)=O)=NC2=O)cc1OCC	54.6
O=C(CSc1ccccn1)Nc1ccc(F)cc1	-11.4
CC(=O)C(C(C)=O)c1cc(NS(=O)(=O)c2ccc(C)cc2)c2ccccc2c1O	3.6
OC(COCc1ccc2c(c1)OCO2)CN1CCC(Cc2ccccc2)CC1 (stereo unspecified)	0.1
Cc1cc(N2C(=O)NC(=O)/C(=C\c3ccco3)C2=O)ccc1Br	74
CC1(C)CC(=O)C(Sc2ccc([N+](=O)[O-])cc2)=C(O)C1	17
Cc1cc(/C=C2\C(=O)NC(=S)N(c3cccc(Cl)c3Cl)C2=O)c(C)n1C	0.8
COc1ccccc1-n1c(SCC(=O)c2ccccc2)nc2ccccc2c1=O	-4.7
CCOC(=O)C1=C(O)/C(=C/c2ccc(Cl)cc2)SC1=Nc1ccc(OC)cc1	3.1
COc1ccc(-c2nc3c(n2O)CCC/C3=N\O)cc1OC	16.6
O=C(COc1ccccc1[N+](=O)[O-])Nc1ccc2oc(-c3ccccc3F)nc2c1	2.9
CCN(CC)S(=O)(=O)c1ccc(NC(=O)c2ccco2)cc1	-5.1

Structure (SMILES)	displacement [%]
CN(C)c1ccc(C2/C(=C(\O)c3ccc(F)cc3)C(=O)C(=O)N2CCCCCC(=O)O)cc1 (stereo unspecified)	9.1
Nc1ccc2nn(-c3ccc([N+](=O)[O-])cc3)nc2c1	-8.4
O=[N+]([O-])c1cccc(S(=O)(=O)N2CCc3ccccc3C2)c1	0
O=S(=O)(c1ccc(Cl)cc1)n1cccc1	6.8
CC(C)C1=NN2C(=N)/C(=C/c3ccc(-c4ccc([N+](=O)[O-])cc4)o3)C(=O)N=C2S1	111
CCCC1=NN2C(=N)/C(=C/c3ccc(-c4ccc([N+](=O)[O-])cc4C)o3)C(=O)N=C2S1	140
Cc1ccc(/C=C2\SC(=S)N(c3ccc(F)cc3)C2=O)o1	101
O=C1/C(=C\Nc2ccc3c(c2)OCO3)CCc2ccccc21	48.1
O=C(COc1ccccc1[N+](=O)[O-])Nc1ccc2oc(-c3ccccc3Br)nc2c1	5.2
CCCC1=NN2C(=N)/C(=C/c3ccc(-c4ccccc4C(=O)OC)o3)C(=O)N=C2S1	-37
Cc1ccc(OCC(=O)N/N=C\c2ccc(-c3ccc(Cl)cc3)o2)cc1	38.4
CC1=C(C(=O)OC2CCCCC2)C(c2ccc(Br)cc2)NC(=O)N1 (stereo unspecified)	17.5
Cc1c(NC(=O)CSc2nnc(-c3cccc(F)c3)n2-c2ccccc2)c(=O)n(-c2ccccc2)n1C	13.4
CCO/C=C1\C(=O)N(CC)c2ccccc21	19.1
Cc1cccc(N2CCN(C3=NC(=O)/C(=C/c4ccc(-c5cccc([N+](=O)[O-])c5)o4)S3)CC2)c1	9.8
Cc1cc(Cl)ccc1NC(=O)Cc1ccccc1	-10
COc1ccc(/C=C2\C(=O)NC(=O)N(c3cccc(Br)c3)C2=O)c(C)c1	-5.7
O=C(O)c1cccc(-c2ccc(C=C3C(=O)c4ccccc4C3=O)o2)c1	-2.7
CCOc1ccc(/C=C2/SC(=S)NC2=O)c(OCC)c1	114
COc1ccc(/C=C2\SC(=NCc3ccccc3)N(Cc3ccccc3)C2=O)cc1C(=O)O	78
COc1ccc(C2C(C(C)=O)=C(Nc3ccc(Br)cc3)CC(C)(O)C2C(C)=O)cc1 (stereo unspecified)	90.9
N#C/C(=C\c1c[nH]c2ccccc12)C(=O)Nc1ccc(F)cc1	15.3
O=C(Nc1cccc(Br)c1)c1ccc([N+](=O)[O-])cc1	12.7
Cc1ccc(N2C(=O)NC(=O)/C(=C\c3ccc(-c4ccc([N+](=O)[O-])cc4Cl)o3)C2=O)cc1	87.2

Structure (SMILES)	displacement [%]
O=C1/C(=C/c2cn(-c3ccccc3)nc2-c2ccco2)SC(=S)N1C1CCS(=O)(=O)C1 (stereo unspecified)	11.2
O=C1NC(=S)S/C1=C/c1cn(CCOc2ccc(Br)cc2)c2ccccc12	68.9
O=C(Nc1ccc2nn(-c3ccc(Cl)cc3)nc2c1)c1cccnc1	29.6
Cc1ccc(C2=NC(=O)/C(=C/c3ccc4c(c3)OCO4)S2)cc1	0.5
COc1ccccc1-c1coc2cc(OC(=O)c3ccc(Cl)cc3)ccc2c1=O	-2
NC(=O)c1cccc(N=Cc2cc(Cl)cc(Cl)c2O)c1	145
O=C(NCC1CCCO1)c1ccc(C2SCC(=O)N2Cc2ccccc2)cc1 (stereo unspecified)	-12.3
COc1ccc(N(CC(=O)NCCc2ccccc2)S(C)(=O)=O)c(OC)c1	3.4
CC(=O)n1cc(/C=C2\N=C(c3ccccc3F)OC2=O)c2ccccc21	7.6
COc1ccccc1/C=C/C(=O)c1ccc(F)cc1	-0.2
Cc1ccc(N2C(=O)NC(=O)/C(=C\c3ccc(-c4cccc([N+](=O)[O-])c4)o3)C2=O)cc1	-5.9
CCN(CC)CCCCOc1ccc(Cl)c(C)c1	-10.7
COc1ccccc1NC(=O)c1ccc(Oc2ccc(C(=O)Nc3ccccc3OC)cc2)cc1	-1.8
CCCOc1ccc(N2C(=O)CC(NCc3cccnc3)C2=O)cc1 (stereo unspecified)	1.7
N/C(=N\OC(=O)c1cccc(F)c1)c1ccccc1	-7.1
O=c1nc(/C=C/c2ccc(-c3ccc([N+](=O)[O-])cc3Cl)o2)cc(C(F)(F)F)[nH]1	11.9
COc1cccc(/C=C2\N=C(c3ccccc3OC)OC2=O)c1	-6
Cc1onc(-c2ccccc2Cl)c1C(=O)NC12CC3CC(CC(C3)C1)C2	1
COc1ccc(C(=O)/C=C\Nc2ccc(Cl)cn2)cc1	-23.9
COc1ccc(C(=O)Nc2cccc(S(N)(=O)=O)c2)cc1	-5.8
CCOc1ccccc1/C=C/C(=O)c1cccs1	-11.9
COc1ccc(/C=C2\NC(=S)N(c3ccccc3)C2=O)cc1OC	41.7
COc1ccc(C2CC(=O)C3=C(C2)Nc2ccccc2NC3c2cc(C)ccc2C)cc1 (stereo unspecified)	-3.7
